Reference: the supplement of paper PMC10849652
The full data set covers some 7,900 targets. This sample favours those with a hit. About 0.6% of all pairs of compound and target were hits. A number with no mark means an inactive call.

What was measured:
Assay in all cases: log2 fold change, soluble protein after heating vs DMSO (PISA); higher = thermal stabilisation; K562 cells, 10 uM, 30 min; active = over 0.2 and 3.5 SD of the protein, either way, in both replicates (recomputed)
erlotinib = compound: C#Cc1cccc(Nc2ncnc3cc(OCCOC)c(OCCOC)cc23)c1 [erlotinib]
In short: (§1)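 K562 cells at 2×10^6 cells/mL were exposed to 10 μM compound for 30 min, then aliquots were heated for 3 min across 48°C-58°C, pooled, and extracted in PBS containing 0.5% NP-40 at 4°C. The supernatant after 21,000xg for 90 min was taken as soluble protein and measured by TMTpro 16plex LC-MS/MS with channel sums equalised. Thermal stability is reported relative to control samples, with values from duplicates. Fold changes are given on a log2 scale.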

[1] = compound: C/C(=N\NC(=O)C1=CC(=CC=C1)S(=O)(=O)N2CCOCC2)/C3=C(C=CC(=C3)Cl)O
In short: as §1

[2] = compound: C1=CC(=C(C=C1Cl)C2=NC3=NC=CN=C3C(=N2)NC4=CC=NC=C4)F
In short: as §1

[3] = compound: C1=CC(=CC=C1C2=NC3=C(N2)C=C(C=C3)C(=O)N)OC4=CC=C(C=C4)Cl
In short: as §1

[4] = compound: C1=CC2=C(C=CC(=C2)/C=C\3/C(=O)NC(=NCC4=CC=CS4)S3)N=C1
In short: as §1

[5] = compound: C1=CC2=NC=CN=C2C=C1/C=C/3\C(=O)NC(=O)S3
In short: as §1

[6] = compound: C1=CC=C(C=C1)C2=NC(=C(N2)C3=CC=NC=C3)C4=CC(=C(C=C4)Cl)O
In short: as §1

[7] = compound: C1=CC=C2C(=C1)C3=NNC4=CC=CC(=C43)C2=O
In short: as §1

[8] = compound: C1CCN(C1)C(=O)NC2=CC=CC(=C2)NC3=NC=C(C(=N3)NCCC4=CN=CN4)Br
In short: as §1

[9] = compound: C1CN(CCC1(CC2=CC=C(C=C2)Cl)N)C3=NC=NC4=C3C=CN4
In short: as §1

IRAK-1-4 Inhibitor I = compound: C1COCCN1CCN2C3=CC=CC=C3N=C2NC(=O)C4=CC(=CC=C4)[N+](=O)[O-] [IRAK-1-4 Inhibitor I]
In short: as §1

ibrutinib = compound: C=CC(=O)N1CCC[C@@H](n2nc(-c3ccc(Oc4ccccc4)cc3)c3c(N)ncnc32)C1 [ibrutinib]
In short: as §1

[10] = compound: CC(=O)c1cnc2ccc(-c3cc(Cl)c(O)c(Cl)c3)nc2c1N[C@H]1CC[C@H](CN(C)C)CC1
In short: as §1

ralimetinib = compound: CC(C)(C)Cn1c(N)nc2ccc(-c3[nH]c(C(C)(C)C)nc3-c3ccc(F)cc3)nc21 [ralimetinib]
In short: as §1

[11] = compound: CC(C)(O)CC(=O)NCCn1ccc2ncnc(Nc3ccc(Oc4cccc(C(F)(F)F)c4)c(Cl)c3)c21
In short: as §1

[12] = compound: CC(C)C1=C2N=C(C=C(N2N=C1)NCC3=CC=CC=C3)NCCCCCCN
In short: as §1

[13] = compound: CC(C)C[C@@H](C=O)NC(=O)[C@H](CC(C)C)NC(=O)[C@H](CC(C)C)NC(=O)OCc1ccccc1
In short: as §1

pinometostat = compound: CC(C)N(C[C@H]1O[C@@H](n2cnc3c(N)ncnc32)[C@H](O)[C@@H]1O)[C@H]1C[C@@H](CCc2nc3cc(C(C)(C)C)ccc3[nH]2)C1 [pinometostat]
In short: as §1

[14] = compound: CC1=C(C(CC(=O)N1)C2=CC=C(C=C2)C(F)(F)F)C(=O)NC3=C(C=C4C(=C3)C=NN4)F
In short: as §1

[15] = compound: CC1=C(C2=C(C=C1)C(=O)C3=CC=CC=C3N2CCCN)C
In short: as §1

Chain of UniProt P21964 (P21964 whole entry, looked up): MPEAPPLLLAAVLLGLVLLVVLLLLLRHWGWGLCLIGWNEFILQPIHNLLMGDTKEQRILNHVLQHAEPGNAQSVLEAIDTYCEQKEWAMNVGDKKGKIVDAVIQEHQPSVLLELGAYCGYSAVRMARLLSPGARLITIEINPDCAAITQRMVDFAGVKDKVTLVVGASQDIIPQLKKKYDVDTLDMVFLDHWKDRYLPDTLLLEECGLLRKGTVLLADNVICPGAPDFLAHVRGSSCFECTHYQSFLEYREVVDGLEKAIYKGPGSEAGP
Chain of UniProt Q96JB5 (Q96JB5 whole entry, looked up): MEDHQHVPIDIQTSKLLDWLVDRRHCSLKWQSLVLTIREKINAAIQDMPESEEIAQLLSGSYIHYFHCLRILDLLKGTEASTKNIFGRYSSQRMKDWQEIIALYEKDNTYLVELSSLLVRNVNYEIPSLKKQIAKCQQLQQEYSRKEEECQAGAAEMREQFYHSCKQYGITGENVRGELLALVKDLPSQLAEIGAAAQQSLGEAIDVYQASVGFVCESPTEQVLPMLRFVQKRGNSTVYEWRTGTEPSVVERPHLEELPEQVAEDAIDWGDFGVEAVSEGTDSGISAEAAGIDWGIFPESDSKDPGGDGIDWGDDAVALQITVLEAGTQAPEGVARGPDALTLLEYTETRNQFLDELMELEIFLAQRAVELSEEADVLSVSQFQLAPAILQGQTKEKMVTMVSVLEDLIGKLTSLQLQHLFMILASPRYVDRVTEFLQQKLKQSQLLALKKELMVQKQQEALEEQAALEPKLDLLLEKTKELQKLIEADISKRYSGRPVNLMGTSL
Chain of UniProt Q9NZN8 (Q9NZN8 whole entry, looked up): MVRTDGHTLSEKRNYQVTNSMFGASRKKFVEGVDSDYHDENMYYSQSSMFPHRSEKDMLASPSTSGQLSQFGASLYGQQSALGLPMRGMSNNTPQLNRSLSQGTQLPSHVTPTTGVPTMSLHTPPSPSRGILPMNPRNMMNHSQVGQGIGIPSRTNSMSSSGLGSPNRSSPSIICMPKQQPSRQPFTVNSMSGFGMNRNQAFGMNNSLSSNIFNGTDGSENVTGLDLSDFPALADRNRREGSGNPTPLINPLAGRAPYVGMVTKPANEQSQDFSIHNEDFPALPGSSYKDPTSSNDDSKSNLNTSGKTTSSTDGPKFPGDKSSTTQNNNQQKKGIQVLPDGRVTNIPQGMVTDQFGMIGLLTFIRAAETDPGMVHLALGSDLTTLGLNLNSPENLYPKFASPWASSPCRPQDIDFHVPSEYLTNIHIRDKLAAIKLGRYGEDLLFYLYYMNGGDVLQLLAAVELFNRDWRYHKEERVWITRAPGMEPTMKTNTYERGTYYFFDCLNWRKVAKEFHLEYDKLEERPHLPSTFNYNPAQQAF
Chain of UniProt Q9NRR8 (Q9NRR8 whole entry, looked up): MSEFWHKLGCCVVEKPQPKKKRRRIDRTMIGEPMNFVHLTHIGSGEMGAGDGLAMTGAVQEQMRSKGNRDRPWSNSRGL
Chain of UniProt Q13555 (Q13555 whole entry, looked up): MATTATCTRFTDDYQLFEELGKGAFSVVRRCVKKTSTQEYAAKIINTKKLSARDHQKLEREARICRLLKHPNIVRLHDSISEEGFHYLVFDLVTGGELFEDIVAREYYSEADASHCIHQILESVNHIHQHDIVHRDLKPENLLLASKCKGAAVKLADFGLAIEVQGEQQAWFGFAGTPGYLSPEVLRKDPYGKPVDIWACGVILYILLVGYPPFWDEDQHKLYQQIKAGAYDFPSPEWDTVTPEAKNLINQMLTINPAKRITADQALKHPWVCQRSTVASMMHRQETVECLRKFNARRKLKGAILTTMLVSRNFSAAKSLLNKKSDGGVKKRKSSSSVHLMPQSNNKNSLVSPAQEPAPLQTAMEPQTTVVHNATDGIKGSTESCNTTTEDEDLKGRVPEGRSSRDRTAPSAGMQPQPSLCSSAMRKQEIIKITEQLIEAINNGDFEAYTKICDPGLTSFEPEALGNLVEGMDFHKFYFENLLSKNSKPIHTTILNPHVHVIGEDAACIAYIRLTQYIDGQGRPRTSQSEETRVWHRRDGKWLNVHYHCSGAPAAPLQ
Chain of UniProt Q9NYV4 (Q9NYV4 whole entry, looked up): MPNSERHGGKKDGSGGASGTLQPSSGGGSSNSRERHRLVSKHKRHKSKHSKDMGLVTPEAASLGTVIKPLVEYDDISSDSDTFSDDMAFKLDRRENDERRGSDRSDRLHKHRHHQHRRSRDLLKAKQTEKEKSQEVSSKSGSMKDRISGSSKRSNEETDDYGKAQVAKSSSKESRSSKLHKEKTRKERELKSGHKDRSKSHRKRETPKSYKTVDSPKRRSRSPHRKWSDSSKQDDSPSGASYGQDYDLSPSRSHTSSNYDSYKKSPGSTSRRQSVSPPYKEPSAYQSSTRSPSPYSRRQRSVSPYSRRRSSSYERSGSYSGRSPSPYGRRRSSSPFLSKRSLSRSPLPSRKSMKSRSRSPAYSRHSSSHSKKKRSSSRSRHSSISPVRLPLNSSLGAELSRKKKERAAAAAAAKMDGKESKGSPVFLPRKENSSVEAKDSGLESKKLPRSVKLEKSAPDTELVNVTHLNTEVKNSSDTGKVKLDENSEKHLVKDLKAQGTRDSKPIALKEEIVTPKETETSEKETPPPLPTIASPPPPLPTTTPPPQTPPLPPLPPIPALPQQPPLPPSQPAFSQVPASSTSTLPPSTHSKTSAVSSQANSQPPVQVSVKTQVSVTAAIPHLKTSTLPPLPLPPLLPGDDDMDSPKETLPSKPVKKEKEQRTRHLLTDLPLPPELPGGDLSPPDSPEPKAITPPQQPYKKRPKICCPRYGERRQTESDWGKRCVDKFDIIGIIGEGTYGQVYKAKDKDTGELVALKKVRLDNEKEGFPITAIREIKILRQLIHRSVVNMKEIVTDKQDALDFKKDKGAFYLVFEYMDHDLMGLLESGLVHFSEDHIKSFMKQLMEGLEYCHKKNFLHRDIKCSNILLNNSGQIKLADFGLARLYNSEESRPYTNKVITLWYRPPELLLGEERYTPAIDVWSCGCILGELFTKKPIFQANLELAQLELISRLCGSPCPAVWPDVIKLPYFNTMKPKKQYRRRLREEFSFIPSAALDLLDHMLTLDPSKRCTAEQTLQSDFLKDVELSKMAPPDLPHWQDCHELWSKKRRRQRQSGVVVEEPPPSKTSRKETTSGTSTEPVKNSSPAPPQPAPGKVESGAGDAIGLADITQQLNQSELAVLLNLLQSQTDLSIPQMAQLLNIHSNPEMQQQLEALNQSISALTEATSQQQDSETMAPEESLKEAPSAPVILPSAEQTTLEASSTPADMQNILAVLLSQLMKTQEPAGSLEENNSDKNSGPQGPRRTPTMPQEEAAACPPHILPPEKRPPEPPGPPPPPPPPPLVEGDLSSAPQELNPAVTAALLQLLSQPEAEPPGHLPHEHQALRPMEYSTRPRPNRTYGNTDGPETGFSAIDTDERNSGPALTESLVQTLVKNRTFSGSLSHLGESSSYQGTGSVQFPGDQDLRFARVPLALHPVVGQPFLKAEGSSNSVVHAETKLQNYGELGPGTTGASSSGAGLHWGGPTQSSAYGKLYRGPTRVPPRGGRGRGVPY
Chain of UniProt Q7KZN9 (Q7KZN9 whole entry, looked up): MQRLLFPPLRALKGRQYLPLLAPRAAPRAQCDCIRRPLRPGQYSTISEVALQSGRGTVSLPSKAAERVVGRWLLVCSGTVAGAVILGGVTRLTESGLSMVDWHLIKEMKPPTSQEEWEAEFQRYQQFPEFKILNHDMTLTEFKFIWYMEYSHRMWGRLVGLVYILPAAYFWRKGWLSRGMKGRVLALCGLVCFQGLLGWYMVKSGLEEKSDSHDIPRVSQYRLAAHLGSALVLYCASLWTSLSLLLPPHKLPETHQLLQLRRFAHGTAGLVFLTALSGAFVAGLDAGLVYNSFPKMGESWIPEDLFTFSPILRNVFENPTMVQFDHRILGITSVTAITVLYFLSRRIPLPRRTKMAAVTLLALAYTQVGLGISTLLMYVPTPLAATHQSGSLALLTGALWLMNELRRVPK
Chain of UniProt Q9H444 (Q9H444 whole entry, looked up): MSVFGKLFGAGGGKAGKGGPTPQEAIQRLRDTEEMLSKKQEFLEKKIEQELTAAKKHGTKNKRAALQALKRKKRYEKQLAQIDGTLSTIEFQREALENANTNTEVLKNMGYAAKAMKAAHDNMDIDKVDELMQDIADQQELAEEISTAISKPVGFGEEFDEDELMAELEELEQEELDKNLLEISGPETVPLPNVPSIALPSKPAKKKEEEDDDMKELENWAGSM
Chain of UniProt Q9P031 (Q9P031 whole entry, looked up): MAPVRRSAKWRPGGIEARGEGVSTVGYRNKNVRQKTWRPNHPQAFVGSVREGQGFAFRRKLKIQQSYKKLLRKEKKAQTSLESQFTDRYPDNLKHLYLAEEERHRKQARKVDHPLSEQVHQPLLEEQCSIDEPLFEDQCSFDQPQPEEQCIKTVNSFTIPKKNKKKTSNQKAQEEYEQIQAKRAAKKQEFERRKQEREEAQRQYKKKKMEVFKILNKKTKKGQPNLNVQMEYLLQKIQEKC
Chain of UniProt O95628 (O95628 whole entry, looked up): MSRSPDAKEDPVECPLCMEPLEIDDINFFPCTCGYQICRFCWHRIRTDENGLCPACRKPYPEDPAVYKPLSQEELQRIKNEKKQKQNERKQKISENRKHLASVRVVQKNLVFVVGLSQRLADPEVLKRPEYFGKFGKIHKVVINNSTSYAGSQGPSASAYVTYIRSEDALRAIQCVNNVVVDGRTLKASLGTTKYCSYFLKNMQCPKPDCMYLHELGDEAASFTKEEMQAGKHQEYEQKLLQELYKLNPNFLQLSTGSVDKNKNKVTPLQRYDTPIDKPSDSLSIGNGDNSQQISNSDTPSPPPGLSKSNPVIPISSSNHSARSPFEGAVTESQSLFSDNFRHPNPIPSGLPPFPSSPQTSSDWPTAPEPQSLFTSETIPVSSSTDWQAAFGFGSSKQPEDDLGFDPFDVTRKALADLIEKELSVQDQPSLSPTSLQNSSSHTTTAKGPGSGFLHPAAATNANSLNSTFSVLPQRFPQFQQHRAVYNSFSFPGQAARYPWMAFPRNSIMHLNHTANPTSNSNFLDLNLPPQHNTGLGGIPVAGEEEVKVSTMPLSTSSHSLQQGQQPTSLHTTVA

Target	log2 fold change (erlotinib)	log2 fold change [1]	log2 fold change [2]	log2 fold change [3]	log2 fold change [4]	log2 fold change [5]	log2 fold change [6]	log2 fold change [7]	log2 fold change [8]	log2 fold change [9]	log2 fold change (IRAK-1-4 Inhibitor I)	log2 fold change (ibrutinib)	log2 fold change [10]	log2 fold change (ralimetinib)	log2 fold change [11]	log2 fold change [12]	log2 fold change [13]	log2 fold change (pinometostat)	log2 fold change [14]	log2 fold change [15]
COMMD2 (UniProt Q86X83)	0.114	0.049	-0.053	0.085	0.091	-0.02	-0.017	0.058	0.071	-0.119	-0.009	-0.038	-0.119	-0.023	-0.179	-0.271	0.007	0.037	0.008	0.01
CDK5RAP3 isoform 4 (UniProt Q96JB5)	0.089	0.027	0.042	-0.017	0.01	0.023	0.033	0.041	-0.003	-0.068	-0.051	-0.068	-0.005	-0.015	-0.062	-0.056	-0.002	0.017	-0.031	0.009
CHMP4B (UniProt Q9H444)	0.018	-0.006	0.024	0.013	-0.014	0.057	0.043	-0.001	0.083	0.035	0.068	-0.024	0.015	0.039	0.015	0.014	-0.003	-0.032	0.046	-0.011
CPSF3 (UniProt Q9UKF6)	0.006	0.104	0.028	0	-0.003	0.048	0	-0.022	-0.005	-0.011	-0.044	-0.04	0.026	-0.006	0.028	-0.052	0.035	0.036	-0.025	-0.013
CSK (UniProt P41240)	0.023	0.031	-0.038	0.005	0.056	-0.022	0.024	-0.02	-0.034	-0.05	-0.016	0.074	0.111	0.011	-0.034	-0.131	0.031	0	-0.016	-0.011
CCDC59 (UniProt Q9P031)	-0.118	-0.127	-0.192	0.071	-0.136	-0.014	-0.091	0.069	0.054	-0.027	-0.083	-0.051	0.224	0.28	-0.073	0.093	0.197	0.233	0.036	-0.468
CNOT4 isoform 6 (UniProt O95628)	0.004	0.06	0.026	0.014	0.03	0.003	-0.007	-0.043	-0.011	0.044	0.044	0.016	-0.062	-0.048	0.002	0.038	-0.019	-0.025	0.018	0.051
CDK12 (UniProt Q9NYV4)	-0.049	0.001	-0.44	0.076	-0.06	-0.053	-0.066	-0.23	-0.077	-0.187	-0.179	0.008	-0.566	0.138	0.067	-0.211	0.006	0.399	0.041	-0.014
COPS8 (UniProt Q99627)	0.033	0.032	-0.005	-0.002	0.081	0.008	0.012	-0.042	-0.04	0.015	-0.006	0.039	-0.011	-0.042	0.031	0.043	0.027	-0.021	-0.006	0.13
CAMK2G isoform 6 (UniProt Q13555)	-0.003	-0.096	-0.047	-0.098	0.054	0.009	0.055	0.08	-0.02	0.015	-0.008	0.004	0.181	0.118	0.039	-0.016	0.038	0.067	-0.075	0.063
CPSF1 (UniProt Q10570)	-0.004	-0.057	-0.108	0.039	-0.012	0.02	-0.062	-0.045	0.041	-0.037	-0.006	-0.007	0.064	0	0.036	-0.009	0.075	0.142	0	-0.093
COMT (UniProt P21964)	-0.026	0.076	-0.015	-0.08	0.023	0.012	0.026	0.029	0.031	-0.059	0.01	-0.032	-0.065	-0.043	-0.007	0.006	-0.039	-0.024	-0.068	0.053
CNOT2 (UniProt Q9NZN8)	0.043	0.059	0.009	-0.024	0.016	0.045	-0.031	-0.042	-0.019	-0.034	0.112	0.013	-0.045	-0.027	-0.038	-0.112	0.013	0.05	-0.005	0.059
CEPT1 (UniProt Q9Y6K0)	0.099	0.034	0.016	0.107	0.037	0.047	0.011	0.071	0.007	-0.074	0.035	-0.014	0.072	-0.026	0.073	-0.466 (active)	-0.118	-0.016	0.023	0.118
COX15 (UniProt Q7KZN9)	-0.01	-0.008	0.067	-0.008	0.03	0.145	-0.009	-0.019	0.01	0.057	0.022	-0.04	0.027	-0.03	-0.036	-0.04	0.001	-0.022	-0.004	0.008
CDC42SE1 (UniProt Q9NRR8)	0.078	0.041	-0.005	0.014	0.021	0	-0.009	-0.207	0.023	-0.012	0.066	0.049	-0.004	0.021	0.042	-0.111	0.074	0.11	0.282	0.015
